Rows were chosen to be rich in hits. Some 19% of all compounds tested hit in one or more screens of this group.
IL-1B inflam inh: qHTS for Inhibitors of Inflammasome Signaling: IL-1-beta AlphaLISA Primary Screen; AID 743279, 2014; 360,000 compounds, 4.7% hits; THP-1 LPS/ATP IL-1B secretion, AlphaLISA, 16 h; stronger effect = lower value; activity change, % at 57.5 µM; in the data active = activity change below about -50%; inconclusive = mostly about -30% to -49%; note: % is set by controls: 0 for no effect and ±100 for the full control effect
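Secreted IL-1B measured by AlphaLISA bead assay after 16 h compound exposure of THP-1 cells; compounds (final up to 57.5 uM) added 1 h before LPS (250 ng/mL) and ATP (1.25 mM) stimulation; lower signal means less secretion.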
TGFb SMAD3 inh: qHTS for Inhibitors of TGF-b; HepG2 CAGA-GFP TGF-b/SMAD3 reporter, GFP fluorescence, 18 h; TGF-beta stimulated, 500 pg/mL final; Potency, µM (top dose mostly 46.1 µM), for the others: at the top dose activity, negative = inhibition, actives largely listed as inhibitors; 410,000 compounds, 1.2% hits; note: potency is the fitted concentration of half-maximal effect; % is set by controls: 0 for no effect and ±100 for the full control effect; nearly all actives have a fitted effect of over 65% in size
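Inhibition of TGF-beta-driven CAGA-GFP reporter expression in HEPG2 cells is measured by cellular GFP fluorescence after 18 h stimulation with 500 pg/mL recombinant TGF-beta in 1% FBS medium at 37 degrees C.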
DT40 TDP1 CPT: qHTS for Inhibitors of human tyrosyl-DNA phosphodiesterase 1 (TDP1): qHTS in cells in presence of CPT; chicken DT40 Tdp1-/-;hTDP1 cells + 20 nM CPT, ATP luminescence, 48 h; Potency, µM (top dose mostly 46.2 µM), for inactives: top-dose activity change, negative = growth inhibition, usual class: inhibitors; 420,000 compounds, 12% hits; AID 686979, 2013; note: potency is the fitted concentration of half-maximal effect; % is set by controls: 0 for no effect and ±100 for the full control effect; nearly all actives have a fitted effect of over 55% in size
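Cell growth measured by CellTiter-Glo luminescence after a minimum 48 h, 37 C compound exposure with 20 nM CPT in Tdp1-knockout DT40 cells stably expressing hTDP1, seeded 400/well; qHTS titration format.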
HepG2 tox: qHTS for Inhibitors of TGF-b: Cytotox Counterscreen. HepG2 CAGA-GFP viability, ATP luminescence, 18 h. Potency, µM (titrated, usually from 46.1 µM), for the others: at the top dose activity change, negative = cytotoxicity, most hits filed as cytotoxic. 410,000 compounds, 0.76% hits. AID 588856, 2011; note: potency is the fitted concentration of half-maximal effect
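CellTiter-Glo luminescence gave cytotoxicity after 18 hours at 37 degrees C. The cells were HepG2 CAGA-GFP in 1% FBS DMEM, stimulated with 500 pg/mL TGF-beta after compound addition. %Activity was normalised to no-cell wells (complete cell-killing) and DMSO (no toxicity), and curves were fitted and classified.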
DT40 TDP1 no CPT: qHTS for Inhibitors of human tyrosyl-DNA phosphodiesterase 1 (TDP1): qHTS in cells in absence of CPT; 420,000 compounds, 15% hits; Potency, µM (top dose mostly 46.2 µM), for the others: top-dose activity change, negative = growth inhibition, hits mostly inhibitors; DT40 Tdp1-/- hTDP1 cells, no CPT, ATP luminescence, 48 h; AID 686978, 2013; note: potency is the fitted concentration of half-maximal effect; % is set by controls: 0 for no effect and ±100 for the full control effect; nearly all actives have a fitted effect of over 55% in size
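Stably hTDP1-transfected Tdp1-null chicken DT40 cells were treated with library compounds minus camptothecin and grown for at least 48 hr at 37 °C, after which cellular ATP was quantified by luminescence.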
TDP1 inh: qHTS Assay for Inhibitors of Tyrosyl-DNA Phosphodiesterase (TDP1); Tyrosyl-DNA phosphodiesterase 1 (Homo sapiens), Q9NUW8; recombinant TDP1, AlphaScreen DNA substrate cleavage; Potency, µM (titrated, usually from 130 µM), for the others: at the top dose activity change, negative = inhibition, hits mostly inhibitors; 350,000 compounds, 0.28% hits; note: potency is the fitted concentration of half-maximal effect; % is set by controls: 0 for no effect and ±100 for the full control effect; nearly all actives have a fitted effect of over 40% in size
Target sequence (Q9NUW8 whole entry, looked up): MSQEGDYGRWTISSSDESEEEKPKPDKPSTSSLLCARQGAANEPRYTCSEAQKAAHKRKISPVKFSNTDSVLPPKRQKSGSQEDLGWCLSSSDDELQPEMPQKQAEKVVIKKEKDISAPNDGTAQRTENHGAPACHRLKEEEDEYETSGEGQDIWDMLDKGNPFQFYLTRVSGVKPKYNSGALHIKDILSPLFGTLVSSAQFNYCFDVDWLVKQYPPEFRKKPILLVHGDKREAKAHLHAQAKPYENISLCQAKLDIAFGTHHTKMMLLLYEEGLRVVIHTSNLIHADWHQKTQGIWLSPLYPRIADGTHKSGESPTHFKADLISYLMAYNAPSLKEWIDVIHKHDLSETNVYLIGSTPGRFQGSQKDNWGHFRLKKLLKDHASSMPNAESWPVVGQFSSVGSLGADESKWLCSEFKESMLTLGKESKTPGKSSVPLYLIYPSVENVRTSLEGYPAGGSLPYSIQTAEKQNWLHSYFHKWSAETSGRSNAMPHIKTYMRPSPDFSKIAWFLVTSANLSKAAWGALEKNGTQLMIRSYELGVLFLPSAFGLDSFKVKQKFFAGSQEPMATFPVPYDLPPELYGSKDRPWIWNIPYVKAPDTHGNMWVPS
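Steps: enzyme plus compound, 15 min RT; add biotin/phosphotyrosine-FITC oligonucleotide (15 nM final), react 5 min; add donor/acceptor beads (10 ug/ml final), 10 min; read AlphaScreen. Tdp1 at 1 nM final.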
An asterisk follows results filed as active; ? = inconclusive; nt = not tested or not shown; ! = repeats disagree; [ ] = another dose, or the depositor's remark. Unless noted, calls come from the whole dose curve; as a rule, active = well fitted curve in the direction sought with a large enough effect; inconclusive = small, poorly fitted or top-dose-only effect, or another doubt; inactive = no such curve, though single readings can be large; an effect the other way counts as inactive or inconclusive.

SMILES	IL-1B inflam inh	TGFb SMAD3 inh	DT40 TDP1 CPT	HepG2 tox	DT40 TDP1 no CPT	TDP1 inh
COP(=O)(OC)[C@@H](O)C(Cl)(Cl)Cl	nt	nt	nt	nt	nt	7%[56.1 µM]
CCc1nc2ccc(C(=O)N3CCN(C(=O)c4ccco4)CC3)cn2c1N(C)Cc1ccc(OC)cc1	29	?	?	-3%	?	nt
CC(C)OS(C)(=O)=O	-9	10%	5%	-2%	3%	2%
C[N+](C)(C)CCOC(=O)C(O)(c1ccccc1)c1ccccc1	nt	nt	-5%	nt	-1%	-1%
COC(COC(N)=O)C1=C(N2CC2)C(=O)C(C)=C(N2CC2)C1=O (stereo not drawn)	-113*	?	0.16µM*	-89%	0.16µM*	nt
CCCCn1c(N)c(C(=O)OCC2CCCO2)c2nc3ccccc3nc21 (stereo not drawn)	-2	-9%	18µM*	4%	18µM*	2%
O=C1NC(=O)N(CCc2ccc(F)cc2)C(=O)/C1=C/c1ccco1	-53*	11%	?	2%	?	nt
C#C[C@]1(O)CCC2C3C(CC[C@@]21C)[C@@]1(C)CC[C@@H](O)CC1=C[C@H]3O (stereo partly drawn)	22	15%	?	-11%	23µM*	1%
N#Cc1cccc(NC(=O)N2CC[C@@]3(CCCN(C(=O)Oc4ccccc4)C3)C2)c1	nt	nt	-4%	nt	?	nt
Cn1cccc1-c1cccnc1	nt	nt	-8%	nt	-2%	26%
Cc1cc(OCC(=O)N2CCC(C(=O)O)CC2)c2c3c(c(=O)oc2c1)CCC3	13	23%	-1%	14%	9%	nt
O=C(COc1ccccc1/C=C1/NC(=O)NC1=O)Nc1ccccc1	25	-2%	21µM*	0%	?	8%
COCCCNC(=O)Cn1cc(/C=C2\C(=O)NC(=O)N(c3ccccc3F)C2=O)c2ccccc21	-82*	?	?	-31%	?	nt
Cc1ccccc1-c1nc(CS(=O)CC(=O)N2CCN(c3cc(Cl)ccc3C)CC2)c(C)o1 (stereo not drawn)	nt	?	16µM*	-21%	13µM*	10%
CCN(CC)CCNC(=O)c1nn(-c2ccc(C)cc2)c(=O)c2c1c1ccccc1n2C	-4	-21%	-14%	-5%	21µM*	5%
Cn1ncc2c(NCc3ccc(Cl)cc3)ncnc21	nt	-16%	?	-7%	?	8%
COc1ccc(S(=O)(=O)N2CCN(C(=O)c3ccc(COc4ccccc4)o3)CC2)cc1	-14	24%	?	23%	?	nt
N#CC(C#N)=Cc1cc(O)c(O)c(O)c1	nt	nt	9.4µM*	nt	15µM*	16%[56.1 µM]
C[C@@]12CCC3C(CCC4=CC(=O)CC[C@]43C)C1CCC2O (stereo partly drawn)	nt	nt	?	nt	16µM*	10%[56.1 µM]
O=[N+]([O-])c1ccc(S(=O)(=O)NN=C2CCCCC2)cc1	-18	-1%	-37%	-7%	?	nt
C=C(Cl)Cl	nt	nt	nt	nt	nt	14%
COP(=O)(OC)OC=C(Cl)Cl	nt	nt	?	nt	12µM*	12%
